The source of these data is PubChem BioAssay AID628 (Vanderbilt High Throughput Screening Facility, 2007).

The campaign covered roughly 64,000 compounds. About 2,200 (3.4%) were called active. The full list was thinned out, with actives kept by preference. Unmarked numbers belong to inactive results.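 The calls were made as follows: active = calcium fluorescence response, raw or row-and-column corrected B-score, differing from the plate sample mean either way at a set confidence level, mostly lower; inactive = the rest.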

For the assay, the target named is Muscarinic acetylcholine receptor M1 (Rattus norvegicus) (UniProt P08482). Description: blocks the rat M1 muscarinic receptor response to acetylcholine (AID 628). The following applies: CHO-M1 cells, Fluo-4 calcium, ACh EC80 antagonist mode; at 10 µM; hits give low values.
Sequence of Muscarinic acetylcholine receptor M1 (Rattus norvegicus) (P08482 whole entry, looked up): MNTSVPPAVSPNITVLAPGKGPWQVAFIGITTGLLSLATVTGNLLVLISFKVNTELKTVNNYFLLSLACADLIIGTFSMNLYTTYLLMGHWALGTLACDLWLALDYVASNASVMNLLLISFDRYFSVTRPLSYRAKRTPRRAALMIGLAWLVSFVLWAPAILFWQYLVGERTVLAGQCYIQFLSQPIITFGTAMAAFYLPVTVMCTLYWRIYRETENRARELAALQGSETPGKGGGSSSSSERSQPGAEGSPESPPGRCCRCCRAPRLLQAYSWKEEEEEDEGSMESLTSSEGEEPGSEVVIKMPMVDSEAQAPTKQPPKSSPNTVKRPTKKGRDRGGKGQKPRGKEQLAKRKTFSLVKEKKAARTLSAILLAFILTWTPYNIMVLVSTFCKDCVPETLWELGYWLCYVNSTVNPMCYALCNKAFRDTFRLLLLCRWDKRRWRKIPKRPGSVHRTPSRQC
With `COC(=O)NC1(C(F)(F)F)NC(=O)N(C2CCCCC2)C1=O` (stereo not given), the B-score was -0.0429.

As for `COc1ccc(Br)cc1/C=N/n1c(C)nnc1C`, the B-score was 0.304.

On to `CC1(C)CN=C(N2CCN(c3ncnc4sc5c(c34)CCCC5)CC2)S1`, for which the B-score is -3.91 (active).

For the molecule `O=S(=O)(O)c1nc2ccccc2n1Cc1ccc(Cl)cc1`, the B-score was 0.456.

As to `O=C(CN1CCN(c2ccc(F)cc2)CC1)Nc1cccc(C(F)(F)F)c1`, the B-score was -1.83.

For the molecule `N#Cc1ccccc1-n1c(N)c(C(=O)N2CCCC2)sc1=S`, the B-score was 0.0882.

For `COc1ccc(CNC(=O)c2cc3c(=O)n4ccccc4nc3n(CC3CCCO3)c2=N)cc1` (stereo not given), the B-score is -1.29.

Consider `C(=N\n1cnnc1)/c1cccnc1`, for which the B-score was -0.0308.

With `CCn1c(SCC(=O)Nc2cc(C)c(Cl)cc2OC)nnc1-c1ccco1`, the B-score was 0.0151.

`OC1CN=C2Sc3ccccc3N2C1` (stereo not given): the B-score was -0.000781.

For `CC(=O)NCC(=O)N(C)C(C(=O)Nc1ccc2c(c1)OCCO2)c1ccccc1` (stereo not given), the B-score was 0.158.

With `O=S(=O)(c1ccc(OCC(O)CN2CCN(c3ccccc3Cl)CC2)cc1)N1CCOCC1` (stereo not given), the B-score was -1.73 (active).

`CCOC(=O)C1CCN(C(=O)Nc2ccc(Cl)cc2)CC1`: the B-score was -0.00301.

As to `CCCCN(C)C(=O)c1ccc2c(c1)N(CC)C(=O)c1ccccc1S2(=O)=O`, the B-score was -2.44 (active).

Regarding `CCOC(=O)N1CCN(C(=O)C2CCCN(c3ncnc4c3sc3cccc(F)c34)C2)CC1` (stereo not given), the B-score was -6.95 (active).

For `Cc1n[nH]c(C)c1S(=O)(=O)N1CCCC(C(=O)NCC2COc3ccccc3O2)C1` (stereo not given), the B-score is 0.422.

Regarding `COc1ccc(C(CC(=O)O)NC(=O)Cc2ccccc2)cc1` (stereo not given), the B-score is -0.777.

For the molecule `COCCNc1nc(-n2nc(C)cc2C)nc2sc3c(c12)CCCC3`, the B-score was -0.584.

For the molecule `Cn1c(C(=O)NCCCN2CCCCC2)cc2sccc21`, the B-score was -1.16.

Turning to `Fc1ccc2[nH]c3c(N4CCN(Cc5ccc6c(c5)OCO6)CC4)ncnc3c2c1`, the B-score was -0.265.

For `C=CCOC(=O)C1=C(C)OC(N)=C(C#N)C1c1ccc(F)cc1` (stereo not given), the B-score was 0.263.

As to `C=C(C)Cn1c(N2CCN(CC)CC2)nc2c1c(=O)[nH]c(=O)n2C`, the B-score was 0.423.

`COc1ccc(CSc2nc(N3CCOCC3)c3c(c2C#N)CC(C)(C)OC3)cc1`: the B-score was 0.045.

In the case of `Cc1ccsc1C(=O)OCC(=O)c1cc(C)n(CC2CCCO2)c1C` (stereo not given), the B-score was -0.425.

For `COc1ccccc1OCCC(=O)OCC(=O)NC(=O)NC(C)(C)C`, the B-score is -0.989.

Regarding `CN(C)Cc1c(C#N)c2ccccc2n1C`, the B-score was 0.566.

Take `Cn1cccc1C(=O)NC(=O)COC(=O)Cc1coc2ccc3ccccc3c12`: the B-score was -0.0274.

In the case of `CC1Cc2nc(SCC(=O)Nc3ccccc3F)n(C)c(=O)c2S1` (stereo not given), the B-score was -0.851.

As for `Cc1nn(CC(=O)Nc2ccc3c(c2)nc(CN2CCCCC2)n3C)c(=O)c2ccccc12`, the B-score is -0.553.

For the molecule `Nc1ccc(-n2nncc2-c2ccco2)cc1`, the B-score was 0.0134.

With `COc1ccc(N2CCN(CCNC(=O)CCN3C(=O)COc4ccccc43)CC2)cc1`, the B-score is 1.04.

Turning to `COc1ccccc1CNC(=O)C1CCN(S(C)(=O)=O)CC1`, the B-score was 0.445.

As to `Cn1c(=NC(=O)CSCC(=O)N2CCOCC2)sc2ccccc21`, the B-score is 0.949.

On to `CCOC(=O)Nc1ccc2c(c1)N(C(=O)CN1CCN3CCCC3C1)c1ccccc1CC2` (stereo not given), for which the B-score is -4.22 (active).

With `Cc1cc2c(cc1C)NC(c1ccccn1)C1=C(CC(C)(C)CC1=O)N2` (stereo not given), the B-score was 2.52 (active).

On to `CCCC(=O)Nc1ccc(Cl)c(NC(=O)c2ccc(Br)o2)c1`, for which the B-score was 0.768.

As for `CCn1c(SCC(=O)Nc2cc(C)ccc2C)nnc1-c1cnccn1`, the B-score was 0.583.

Take `N#CC(C(=O)c1ccc(S(=O)(=O)N2CCCCCC2)cc1)c1nc2ccccc2[nH]1` (stereo not given): the B-score is -4.04 (active).

In the case of `Cn1c(=NC(=O)C2CC2)sc2cc(F)cc(F)c21`, the B-score was -2.24.

`COc1ccc(C(=O)N(CCN2CCOCC2)CC(=O)NC2CCCC2)cc1OC`: the B-score was -1.81.

`O=c1c(-c2ccccc2)coc2c(CN3CCOCC3)c(O)ccc12`: the B-score is -0.686.

With `O=C(CSc1nnnn1C1CCCC1)Nc1ccc2c(c1)OCCO2`, the B-score is -1.53.

On to `CCn1c(=O)cc(OCC(=O)NCCCN2CCN(c3cccc(Cl)c3)CC2)c2ccccc21`, for which the B-score is -2.45 (active).

`c1ccc(-c2nnc3n2NC(c2ccc4c(c2)OCO4)S3)cc1` (stereo not given): the B-score was -0.212.

As for `CN(C)[C@@H]1C(=O)C(C(N)=O)=C(O)[C@@]2(O)C(=O)C3=C(O)c4c(O)ccc(Cl)c4[C@@H](O)[C@H]3C[C@@H]12`, the B-score is -15.3 (active).

For the molecule `CCc1ccccc1N(CC(=O)NCCSCc1ccco1)S(C)(=O)=O`, the B-score was 0.00624.

Regarding `CCOC(=O)N1CCN(CC(=O)Nc2cc(C)nn2-c2nc3ccccc3s2)CC1`, the B-score was -2.41 (active).

As to `COc1ccccc1Nc1ncc(C(C)=O)c(C)n1`, the B-score was -0.0613.

`COC(=O)C1(S(=O)(=O)C2(C(=O)OC)CCCC2)CCCC1`: the B-score is -0.00987.

Turning to `O=C(Nc1cccc(NC(=O)N2CCN(c3ccccc3)CC2)c1)N1CCN(c2ccccc2)CC1`, the B-score is -3 (active).

With `Cc1cc(NCc2ccco2)n2c(nc3ccccc32)c1C#N`, the B-score was 0.838.

For the molecule `O=C(CCn1c(=O)[nH]c2ccccc2c1=O)NCCCN1CCN(c2cccc(Cl)c2)CC1`, the B-score was -1.14.

As for `CC(=O)Nc1cccc(NC(=O)c2c(-c3ccccc3)noc2C)c1`, the B-score is 0.424.

For the molecule `COc1cc(Cl)c(C)cc1NC(=O)CSc1nnc(-c2cccnc2)n1Cc1ccco1`, the B-score was 1.15.

For the molecule `Cc1ccc(C)c(N2CCN(S(=O)(=O)c3ccc4c(c3)oc(=O)n4C)CC2)c1`, the B-score is 0.182.

Regarding `O=c1/c(=C/c2ccc(CNS(=O)(=O)c3ccccc3)o2)sc2n1CCN=2`, the B-score is -1.07.

In the case of `Cc1ccc(-n2nc3c(c2NC(=O)CCC2CCCCC2)CS(=O)C3)cc1` (stereo not given), the B-score is 0.299.

`COc1ccccc1N(CC(=O)N1CCCCC1)S(=O)(=O)c1ccccc1`: the B-score is -0.874.

For `COc1ccc(F)cc1S(=O)(=O)Nc1ccc2c(c1)OCO2`, the B-score was 0.86.

Regarding `O=C(CSc1nc2[nH]ncc2c(=O)n1-c1ccccc1)N1CCCc2ccccc21`, the B-score was 0.281.
